As usually defined, the EC50 is the concentration that produces a half-maximal response.

Results with a measured potency or affinity are listed apart. A structure can be active in one record and inactive in another. The source made the active and inactive calls.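 Rule for the calls: active = EC50 of 10 µM or lower; inactive = EC50 above 10 µM or not measured.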 A value given as a limit tells only on which side of the number the result lay.

Ten molecules from PubChem BioAssay AID588442 (The Scripps Research Institute Molecular Screening Center, 2011) can be followed below.

The experiment can be described thus: optical interference in Abeta FP readout, dose response, artefact control for IDE activator project, biochemical, fluorescence polarization (AID 588442). The settings on record: FP artifact counterscreen, fluorescein-Abeta, no enzyme activity. In general terms: Fluorescence polarisation rises when a labelled molecule tumbles more slowly, as on binding a larger partner.
On to `C#CCOCCOCCOCCNc1nc(N2CCN(C(=O)CCCCCCCCCCNC(=O)Cn3cc(CCCCCN)nn3)CC2)nc(N2CCN(C(=O)CCCCCCCCCCNC(=O)[C@H](CO)n3cc(CCCSC)nn3)CC2)n1`, for which the EC50 was > 54.7 µM (inactive). Turning to `C#CCOCCOCCOCCNc1nc(N2CCN(C(=O)CCCCCCCCCCNC(=O)Cn3cc(CCCCCN)nn3)CC2)nc(N2CCN(C(=O)CCCCCCCCCCNC(=O)Cn3cc(C[C@@H](C)O)nn3)CC2)n1`, the EC50 was > 54.7 µM (inactive). For the molecule `C#CCOCCOCCOCCNc1nc(N2CCN(C(=O)CCCCCCCCCCNC(=O)[C@H]([C@@H](C)CC)n3cc(CCCCCN)nn3)CC2)nc(N2CCN(C(=O)CCCCCCCCCCNC(=O)[C@H]([C@@H](C)CC)n3cc(CCCCN=C(N)N)nn3)CC2)n1`, the EC50 is > 55.9 µM (inactive). In the case of `C#CCOCCOCCOCCNc1nc(N2CCN(C(=O)CCCCCCCCCCNC(=O)Cn3cc(C[C@@H](C)O)nn3)CC2)nc(N2CCN(C(=O)CCCCCCCCCCNC(=O)[C@H](CCCN=C(N)N)n3cc(C[C@@H](C)CC)nn3)CC2)n1`, the EC50 was > 55.9 µM (inactive). `C#CCOCCOCCOCCNc1nc(N2CCN(C(=O)CCCCCCCCCCNC(=O)[C@H](CO)n3cc(CCCSC)nn3)CC2)nc(N2CCN(C(=O)CCCCCCCCCCNC(=O)[C@H](CCCCN)n3cc(CCO)nn3)CC2)n1`: the EC50 is > 55.9 µM (inactive). In the case of `C#CCOCCOCCOCCNc1nc(N2CCN(C(=O)CCCCCCCCCCNC(=O)[C@H](CCCCN)n3cc(CCO)nn3)CC2)nc(N2CCN(C(=O)CCCCCCCCCCNC(=O)[C@H](CCCN=C(N)N)n3cc(C[C@@H](C)CC)nn3)CC2)n1`, the EC50 is > 55.9 µM (inactive). `C[n+]1c2cc(N)ccc2cc2ccc(N)cc21`: the EC50 was 0.576 µM (active). With `C#CCOCCOCCOCCNc1nc(N2CCN(C(=O)CCCCCCCCCCNC(=O)Cn3cc(CCCCCN)nn3)CC2)nc(N2CCN(C(=O)CCCCCCCCCCNC(=O)[C@H]([C@@H](C)CC)n3cc(CCCCCN)nn3)CC2)n1`, the EC50 is > 55.9 µM (inactive). For `C#CCOCCOCCOCCNc1nc(N2CCN(C(=O)CCCCCCCCCCNC(=O)[C@@H](CCSC)n3cc(CCO)nn3)CC2)nc(N2CCN(C(=O)CCCCCCCCCCNC(=O)[C@H](CO)n3cc(CCCCCN)nn3)CC2)n1`, the EC50 is > 56 µM (inactive). For `C#CCOCCOCCOCCNc1nc(N2CCN(C(=O)CCCCCCCCCCNC(=O)[C@H]([C@@H](C)CC)n3cc(CCCCN=C(N)N)nn3)CC2)nc(N2CCN(C(=O)CCCCCCCCCCNC(=O)[C@@H]([C@H](C)O)n3cc(C)nn3)CC2)n1`, the EC50 is > 54.7 µM (inactive).
